# Measured values published in PubChem BioAssay (EPA / NIEHS).
# Calls of active or inactive are those of the source. How the source made its calls: active means hit-call score of the fitted dose curve at least 0.9, where 1 is the maximum; inactive means score below 0.9.
# Assay: APR_HepG2_P-H2AX_24hr: Apredica 24-hour HepG2 Assay for H2AX Phosphorylation (AID 2282920)
# Details: high-content imaging, actives raise or lower the signal
# How it was run: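 HepG2 human liver cells were exposed for 24 hr to compounds at 0.39–200 uM in duplicate, with 0.5% v/v DMSO final. Fixed cells were immunostained for phospho-histone H2A.x plus Hoechst 33342, imaged by HCS fluorescence, and fitted bidirectionally against DMSO.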
SMILES,outcome,AC50
O=[N+]([O-])c1ccc(Oc2ccc(Cl)cc2Cl)cc1,inactive,–
Cn1cc(-c2ccccc2)c(=O)c(-c2cccc(C(F)(F)F)c2)c1,inactive,–
CN(C)c1ccccc1,inactive,–
Oc1ccccc1Cl,inactive,–
C=CCc1ccc2c(c1)OCO2,inactive,–
CCCCCCCCCCCCCN1CC(C)OC(C)C1 (stereo unspecified),–,76.6 µM (active)
Nc1cc(Cl)cc(C(=O)O)c1Cl,inactive,–
Nc1ccc(Cl)cc1N,–,1.2 µM (active)
CC(C)N(Cc1ccccc1)C(=O)C(C)(C)C,inactive,–
ClCCOCCCl,inactive,–
CO[C@@H]1[C@H](OC(=O)NC(=O)CCl)CC[C@]2(CO2)[C@H]1[C@@]1(C)O[C@@H]1CC=C(C)C,inactive,–
CCOc1cccc(C2(N3CCN(c4ccccc4)CC3)CCC(C)CC2)c1 (stereo unspecified),inactive,–
CCC12COCN1COC2,–,87.6 µM (active)
CS(=O)(=O)NC(=O)c1cc(Oc2ccc(C(F)(F)F)cc2Cl)ccc1[N+](=O)[O-],inactive,–
ClC1=C(Cl)C2(Cl)C3C(Cl)C=CC3C1(Cl)C2(Cl)Cl (stereo unspecified),–,80.7 µM (active)
Cc1ccc([N+](=O)[O-])cc1,inactive,–
O=C(N[C@H](c1ccccc1)[C@@H]1CN2CCC1CC2)c1c(Cl)ccc(C(F)(F)F)c1Cl,–,117 µM (active)
CCCCOC(=O)c1ccccc1C(=O)OCc1ccccc1,inactive,–
O=C1CCCO1,inactive,–
c1ccc(N=Nc2ccccc2)cc1,inactive,–
CN(C)[C@@H]1C(=O)C(C(N)=O)=C(O)[C@@]2(O)C(=O)C3=C(O)c4c(O)cccc4[C@@](C)(O)[C@H]3C[C@@H]12,inactive,–
CCC(C)c1ccc(O)cc1 (stereo unspecified),inactive,–
c1ccc2c(c1)oc1ccccc12,inactive,–
CCCSC(=O)N(CCC)CCC,inactive,–
CCCCCCCCn1sccc1=O,–,6.1 µM (active)
O=C(O)C1C2CCC(O2)C1C(=O)O (stereo unspecified),–,29.4 µM (active)
Oc1ccc2ccc3cccc4ccc1c2c34,–,62.9 µM (active)

# Assay: APR_HepG2_StressKinase_72hr: Apredica 72-hour HepG2 Assay for Stress Kinase (AID 2282921)
# Details: HepG2 stress kinase (phospho-c-Jun) imaging, actives raise or lower the signal
# How it was run: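 Phospho-c-Jun immunofluorescence measured by high-content imaging at 20x, six fields per well; bidirectional curve fitting against DMSO as baseline. Dosing: 0.39–200 uM, 72 h, 0.5% DMSO final.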
SMILES,outcome,AC50
O=[N+]([O-])c1ccc(Oc2ccc(Cl)cc2Cl)cc1,inactive,–
Cn1cc(-c2ccccc2)c(=O)c(-c2cccc(C(F)(F)F)c2)c1,inactive,–
CN(C)c1ccccc1,inactive,–
Nc1ccc(Cl)cc1N,inactive,–
CCC12COCN1COC2,inactive,–
CS(=O)(=O)NC(=O)c1cc(Oc2ccc(C(F)(F)F)cc2Cl)ccc1[N+](=O)[O-],inactive,–
ClC1=C(Cl)C2(Cl)C3C(Cl)C=CC3C1(Cl)C2(Cl)Cl (stereo unspecified),–,84.8 µM (active)
O=C(N[C@H](c1ccccc1)[C@@H]1CN2CCC1CC2)c1c(Cl)ccc(C(F)(F)F)c1Cl,inactive,–
CCCCOC(=O)c1ccccc1C(=O)OCc1ccccc1,inactive,–
c1ccc(N=Nc2ccccc2)cc1,inactive,–
CN(C)[C@@H]1C(=O)C(C(N)=O)=C(O)[C@@]2(O)C(=O)C3=C(O)c4c(O)cccc4[C@@](C)(O)[C@H]3C[C@@H]12,inactive,–
CCCSC(=O)N(CCC)CCC,inactive,–
CCCCCCCCn1sccc1=O,–,5.97 µM (active)
Oc1ccc2ccc3cccc4ccc1c2c34,inactive,–
